Holding throughout (test): protein-binding microarray (PBM); PBM: ~300 nM protein, 6 mM HEPES pH 7.8, 80 mM KCl, 0.5 mM EDTA, 0.5 mM EGTA, 6% glycerol, 35 ng/ul poly-dIdC, 1% milk, 1 h, room temperature; Ap Aiptasia and Nv Nematostella (sea anemones) / Co Capsaspora / Aq Amphimedon (sponge) / Dm Drosophila / Hu human; RHD is the Rel homology domain; high values mean tight binding
What all share (conditions): dsDNA, one strand shown

For one test, the target named is T1, GST-Ap-NF-kB RHD (Exaiptasia pallida (Aiptasia), UniProt A0A913YAJ5 2-422).
T1 sequence: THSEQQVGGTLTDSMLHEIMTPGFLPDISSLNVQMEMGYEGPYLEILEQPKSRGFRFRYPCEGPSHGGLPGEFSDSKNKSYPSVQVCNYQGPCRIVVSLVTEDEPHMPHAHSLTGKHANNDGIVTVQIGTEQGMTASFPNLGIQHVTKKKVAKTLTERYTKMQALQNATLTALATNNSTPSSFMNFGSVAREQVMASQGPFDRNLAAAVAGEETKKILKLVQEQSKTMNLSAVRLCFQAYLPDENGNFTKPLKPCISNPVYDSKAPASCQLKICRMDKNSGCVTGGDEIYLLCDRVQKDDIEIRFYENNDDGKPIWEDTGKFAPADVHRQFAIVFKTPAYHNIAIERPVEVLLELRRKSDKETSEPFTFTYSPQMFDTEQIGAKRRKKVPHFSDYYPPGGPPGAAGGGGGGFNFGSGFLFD

In test [1] the target is T2, GST-Nv-NF-kB (Cys allele) (Nematostella vectensis, UniProt E5G601 2-411).
T2 sequence: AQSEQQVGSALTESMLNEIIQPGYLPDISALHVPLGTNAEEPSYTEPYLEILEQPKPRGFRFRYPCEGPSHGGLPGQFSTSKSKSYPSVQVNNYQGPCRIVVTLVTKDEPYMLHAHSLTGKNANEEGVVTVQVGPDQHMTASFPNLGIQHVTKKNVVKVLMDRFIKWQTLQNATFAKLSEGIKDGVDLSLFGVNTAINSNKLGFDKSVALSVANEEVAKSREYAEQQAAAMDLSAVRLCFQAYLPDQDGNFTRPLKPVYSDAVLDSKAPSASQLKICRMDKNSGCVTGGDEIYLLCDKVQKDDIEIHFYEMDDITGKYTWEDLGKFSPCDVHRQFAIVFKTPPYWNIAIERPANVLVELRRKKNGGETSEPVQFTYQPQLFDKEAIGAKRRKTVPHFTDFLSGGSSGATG

For another test, the target named is T3, GST-Co-NF-kB (Capsaspora owczarzaki, UniProt F1ARL5 200-546).
T3 sequence: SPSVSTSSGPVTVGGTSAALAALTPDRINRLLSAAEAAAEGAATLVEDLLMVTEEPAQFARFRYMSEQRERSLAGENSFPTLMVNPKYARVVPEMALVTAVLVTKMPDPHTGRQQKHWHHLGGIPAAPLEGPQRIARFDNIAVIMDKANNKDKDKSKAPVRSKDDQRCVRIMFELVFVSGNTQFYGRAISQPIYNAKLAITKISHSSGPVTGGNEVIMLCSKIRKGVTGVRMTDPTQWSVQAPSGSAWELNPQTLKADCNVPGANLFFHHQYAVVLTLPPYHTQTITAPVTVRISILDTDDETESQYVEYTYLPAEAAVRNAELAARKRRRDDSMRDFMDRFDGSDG

The next test has as its target T4, GST-Dm-Relish (Drosophila melanogaster, UniProt Q94527 99-473).
T4 sequence: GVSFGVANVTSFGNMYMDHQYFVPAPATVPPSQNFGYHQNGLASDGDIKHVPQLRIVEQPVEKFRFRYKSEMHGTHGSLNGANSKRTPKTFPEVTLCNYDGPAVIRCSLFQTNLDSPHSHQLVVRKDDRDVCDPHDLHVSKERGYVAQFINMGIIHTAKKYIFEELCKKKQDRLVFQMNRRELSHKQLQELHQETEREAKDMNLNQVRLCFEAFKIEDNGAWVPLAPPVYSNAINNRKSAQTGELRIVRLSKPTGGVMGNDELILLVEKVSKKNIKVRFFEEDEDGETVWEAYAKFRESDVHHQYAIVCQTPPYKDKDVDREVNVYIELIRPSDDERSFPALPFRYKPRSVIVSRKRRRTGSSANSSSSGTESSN

Another test deals with T5, GST-Aq-NF-kB (Amphimedon queenslandica, UniProt A9Y5G7 2-389).
T5 sequence: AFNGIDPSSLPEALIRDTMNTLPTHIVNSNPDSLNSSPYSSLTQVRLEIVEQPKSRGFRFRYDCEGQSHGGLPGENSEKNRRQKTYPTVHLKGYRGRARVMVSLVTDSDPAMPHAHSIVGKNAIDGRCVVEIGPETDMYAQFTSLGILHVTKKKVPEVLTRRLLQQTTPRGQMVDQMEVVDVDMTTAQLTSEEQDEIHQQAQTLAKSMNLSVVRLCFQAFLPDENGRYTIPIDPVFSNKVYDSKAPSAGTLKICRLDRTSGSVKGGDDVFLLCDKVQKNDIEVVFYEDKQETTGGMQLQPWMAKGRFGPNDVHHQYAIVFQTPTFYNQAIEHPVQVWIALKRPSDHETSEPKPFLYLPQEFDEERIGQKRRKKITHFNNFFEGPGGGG

Among the data in article PMC5700166 are binding signal values, retold here.

For the sequence “CCGATTAACATCAGGGGATTAGATGATGTTAATCGGGTCTTGATTCGCTTGACGCTGCTG”, the binding signal came out at 4.5 z-score with GST-Ap-NF-kB RHD; 4.8 z-score in test [1]; 2.75 z-score with GST-Co-NF-kB; 3.13 z-score with GST-Dm-Relish; 3.91 z-score with GST-Aq-NF-kB.
The matching figures for “CCGATTAACATCAGATACCCCCCTGATGTTAATCGGGTCTTGATTCGCTTGACGCTGCTG”: 6.55 z-score, 4.3 z-score, 4.8 z-score, 3.94 z-score and 4.46 z-score.
Consider “CCGATTAACATCAAGGGGGTAAATGATGTTAATCGGGTCTTGATTCGCTTGACGCTGCTG”, for which the binding signal with GST-Ap-NF-kB RHD worked out at 5.28 z-score; in test [1] it was 3.77 z-score; in the test with GST-Co-NF-kB, 6.69 z-score; with GST-Dm-Relish, 2.72 z-score; with GST-Aq-NF-kB it was 4.26 z-score.
For “CCGATTAACATCAGGGAACGCCCTGATGTTAATCGGGTCTTGATTCGCTTGACGCTGCTG”, the binding signal with GST-Ap-NF-kB RHD is 2.68 z-score; in test [1] it was 2.74 z-score; in the test with GST-Co-NF-kB, 1.21 z-score; with GST-Dm-Relish, 4.32 z-score; in the test with GST-Aq-NF-kB, 5.25 z-score.
For “CCGATTAACATCAAAAACTCCCATGATGTTAATCGGGTCTTGATTCGCTTGACGCTGCTG”, the binding signal with GST-Ap-NF-kB RHD amounted to 4.22 z-score; in test [1] it was 5.15 z-score; with GST-Co-NF-kB, 2.58 z-score; with GST-Dm-Relish, 5.66 z-score; with GST-Aq-NF-kB, 5.3 z-score.
The matching figures for “CCGATTAACATCAGGGTTTTTTATGATGTTAATCGGGTCTTGATTCGCTTGACGCTGCTG”: 4.39 z-score, 5.06 z-score, 1.36 z-score, 5.89 z-score and 6.24 z-score.
In the case of “CCGATTAACATCATGGGTGGGAATGATGTTAATCGGGTCTTGATTCGCTTGACGCTGCTG”, the binding signal with GST-Ap-NF-kB RHD was 1.4 z-score; in test [1], 1.79 z-score; in the test with GST-Co-NF-kB it was 2.62 z-score; in the test with GST-Dm-Relish it was 1.66 z-score; with GST-Aq-NF-kB it was 2.5 z-score.
Consider “CCGATTAACATCACGGGAAGTCCTGATGTTAATCGGGTCTTGATTCGCTTGACGCTGCTG”, for which the binding signal came to 2.98 z-score in the test with GST-Ap-NF-kB RHD; 3.06 z-score in test [1]; 1.33 z-score with GST-Co-NF-kB; 7.73 z-score with GST-Dm-Relish; 6 z-score with GST-Aq-NF-kB.
For the sequence “CCGATTAACATCACCCAGGGAAATGATGTTAATCGGGTCTTGATTCGCTTGACGCTGCTG”, the binding signal with GST-Ap-NF-kB RHD turned out to be 1.54 z-score; in test [1], 2.66 z-score; with GST-Co-NF-kB, 2.73 z-score; with GST-Dm-Relish, 1.46 z-score; in the test with GST-Aq-NF-kB, 2.69 z-score.
For “CCGATTAACATCAGGAATACCCCTGATGTTAATCGGGTCTTGATTCGCTTGACGCTGCTG”, the binding signal with GST-Ap-NF-kB RHD worked out at 6.59 z-score; in test [1], 6.44 z-score; with GST-Co-NF-kB, 4.14 z-score; with GST-Dm-Relish, 6.46 z-score; with GST-Aq-NF-kB, 6.92 z-score.
The matching figures for “CCGATTAACATCAGGGGAGTATATGATGTTAATCGGGTCTTGATTCGCTTGACGCTGCTG”: 4.78 z-score, 3.81 z-score, 4.7 z-score, 2.18 z-score and 3.95 z-score.
Turning to “CCGATTAACATCAGCACCCCCCCTGATGTTAATCGGGTCTTGATTCGCTTGACGCTGCTG”, the binding signal with GST-Ap-NF-kB RHD turned out to be 5.67 z-score; in test [1], 3.51 z-score; with GST-Co-NF-kB it was 4.07 z-score; with GST-Dm-Relish, 4.44 z-score; with GST-Aq-NF-kB, 4.32 z-score.
On to “CCGATTAACATCAAACTCTCCCCTGATGTTAATCGGGTCTTGATTCGCTTGACGCTGCTG”, for which the binding signal in the test with GST-Ap-NF-kB RHD came out at 5.13 z-score; in test [1] it was 4.94 z-score; in the test with GST-Co-NF-kB it was 6.22 z-score; with GST-Dm-Relish, 1.21 z-score; in the test with GST-Aq-NF-kB, 4.74 z-score.
Take “CCGATTAACATCAATATTTCCCATGATGTTAATCGGGTCTTGATTCGCTTGACGCTGCTG”: the binding signal in the test with GST-Ap-NF-kB RHD worked out at 2.29 z-score; in test [1], 3.85 z-score; with GST-Co-NF-kB, 5.1 z-score; with GST-Dm-Relish it was 1.61 z-score; in the test with GST-Aq-NF-kB, 3.82 z-score.
